Assay in all cases: NCI-60 one-dose screen, 48 h (100 = growth as untreated, 0 = no growth, -100 = all killed)
Holding throughout (conditions): 10 µM unless noted

In experiment [1] the test system is SR leukemia.
Experiment [2] relates to RPMI-8226 leukemia.
Experiment [3] relates to OVCAR-8 ovarian.
Experiment [4] relates to OVCAR-5 ovarian.
Experiment [5] has as its system OVCAR-4 ovarian.
For experiment [6], the system named is SK-OV-3 ovarian.
The test system of experiment [7] is IGROV1 ovarian.
Experiment [8] relates to OVCAR-3 ovarian.
The subject of experiment [9] is NCI/ADR-RES ovarian.
For experiment [10], the system named is T-47D breast.
Experiment [11] has as its system BT-549 breast.
For experiment [12], the system named is MDA-MB-435 melanoma.
The subject of experiment [13] is MCF7 breast.
In experiment [14] the test system is HCT-116 colon.
Experiment [15] has as its system HCC-2998 colon.
Experiment [16] concerns KM12 colon.
For experiment [17], the system named is MDA-MB-468 breast.
In experiment [18] the test system is HS 578T breast.
Experiment [19] concerns SW-620 colon.

This is an account of results in PubChem BioAssay (NCI).

About 83,000 compounds went through this panel and 20% of them were active in at least one assay; those are over-represented in the sample as a whole.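 96-well plates, one dose, 48 hours. Percent growth reported; active if below 10.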 Values without a mark were called inactive. Calls of active or inactive are those of the source.

Take `CNC(=O)c1cc(Oc2ccc3nc(NC(=O)Nc4cccc(OC(F)(F)F)c4)sc3c2)ccn1`: the growth is 37.3% in experiment [1]; 51.7% in [2]; 6.11% (active) in [3]; 50.6% in experiment [4]; 30.8% in [5]; -30.7% (active) in experiment [6]. In addition, the growth was 28.4% in experiment [7]; 46.2% in experiment [8]; -2.64% (active) in experiment [9]; 47.4% in [10]; 0.174% (active) in experiment [11]; 53.9% in [12]. Besides, the growth in [13] is 39.2%; in experiment [14] it was 17.2%; in experiment [15], 46.8%; in experiment [16], 53.1%; in experiment [17] it was 1.5% (active).
Take `C#CCOc1cc(N(CC)CC)ccc1C(C(=O)NC(C)(C)C)N(C(=O)C1CCc2cc(F)ccc2O1)c1ccc(F)cc1` (stereo not given): the growth in experiment [1] was 26.7%; in [2], 25.4%; in experiment [3], 52.4%; in [4], 69.7%; in experiment [5] it was 51%; in [6], 62.4%. For the same molecule, the growth in experiment [8] is 47.9%; in [18], 64.4%; in [9], 56.8%; in [10], 40.3%; in experiment [11] it was 50.9%; in experiment [12], 54.4%. Besides, the growth was 58.6% in experiment [19]; 20.2% in [13]; 27.1% in [14]; 71.9% in experiment [15]; 25.7% in experiment [16]; 33.2% in experiment [17].
On to `C=C1CCC2C3(C)COC(c4cccs4)OC3CCC2(C)C1CC(Sc1ccccc1)C1=CCOC1=O` (stereo not given), for which the growth in experiment [1] is 46.1%; in experiment [2], 16.1%; in experiment [3], 66%; in experiment [4], 102%; in experiment [5], 83.6%; in [6] it was 131%. Further, the growth was 86.1% in experiment [8]; 112% in experiment [18]; 2.64% (active) in experiment [9]; 82.3% in [10]; 25.8% in experiment [11]; 87.2% in experiment [12]. Moreover, the growth in [19] was 80%; in [13] it was 38.2%; in experiment [14], 32.4%; in experiment [15], 81.5%; in [16], 89.2%; in experiment [17] it was 90.5%.
Turning to `Nc1nc(-c2ccccc2)c(N=Nc2ccc(Cl)cc2[N+](=O)[O-])s1`, the growth was 99.7% in experiment [1]; 94.2% in [2]; 91.3% in [3]; 101% in experiment [4]; 97.2% in experiment [5]; 96.5% in [6]. The growth in experiment [8] was 108%; in experiment [18] it was 79.6%; in experiment [9] it was 101%; in experiment [10] it was 61.2%; in [11] it was 92.6%; in [12], 105%. Also, the growth in [19] was 102%; in [13], 60.3%; in experiment [14] it was 97.1%; in [15] it was 102%; in experiment [16] it was 102%; in experiment [17] it was 89.7%.
`CSc1ccccc1NC(=O)c1ccc2nnn(/C(C#N)=C/c3ccccn3)c2c1`: the growth in experiment [1] is -5.23% (active); in [2] it was -29% (active); in [3], -86.6% (active); in [4], -95% (active); in [5], -96.5% (active); in experiment [6] it was 63.1%. Besides, the growth in experiment [7] was -81.8% (active); in [8], -81.9% (active); in experiment [9], -44.2% (active); in experiment [10], -73.2% (active); in [11], -99.5% (active); in [12] it was -55.8% (active). In addition, the growth in [13] is -81.4% (active); in [14], -96.5% (active); in [15], -97.8% (active); in experiment [16] it was -66.9% (active); in experiment [17] it was -92% (active).
Take `CC(=O)Nc1cccc(-c2nc3cc(-c4ccc(O)cc4)ccc3n2C)c1`: the growth in experiment [1] is 59%; in experiment [2], 28.4%; in [3], 22.2%; in experiment [4], 93.6%; in [5], 20.9%; in experiment [6] it was 77.5%. The growth in experiment [8] was 31.3%; in experiment [18] it was 56.1%; in experiment [9] it was 65.2%; in experiment [10], 9.44% (active); in experiment [11] it was -8.08% (active); in [12], 11.1%. For the same molecule, the growth in experiment [19] is 79.3%; in [13], 6.65% (active); in experiment [14], 45.7%; in [15], 88.2%; in [16], 37.5%; in experiment [17], 7.83% (active).
`COc1ccc2cc([C@H](C)C(=O)N/N=C/c3ccc(Br)cc3)ccc2c1`: the growth is 87.3% in experiment [1]; 105% in experiment [2]; 105% in experiment [3]; 100% in [4]; 100% in experiment [5]; 97.7% in experiment [6]. Besides, the growth was 102% in [7]; 114% in experiment [8]; 98.2% in experiment [9]; 90.3% in experiment [10]; 104% in experiment [11]; 103% in experiment [12]. The growth in experiment [13] was 90.7%; in [14], 103%; in [15], 107%; in [16], 105%; in experiment [17] it was 100%.
In the case of `Cc1ccc(NC(=O)CN2CCN(c3ncnc4c3cnn4-c3ccccc3)CC2)cc1`, the growth was 52.6% in [1]; 75.8% in [2]; 71.4% in [3]; 98% in experiment [4]; 82.9% in experiment [5]; 112% in [6]. Moreover, the growth in experiment [8] was 103%; in [18], 77.7%; in experiment [9], 79.5%; in experiment [10], 78.9%; in [11], 85%; in [12] it was 94.2%. Further, the growth in experiment [19] is 99.9%; in experiment [13] it was 74.2%; in [14], 76.3%; in experiment [15] it was 102%; in [16], 89.9%.
